Compounds with a hit are over-represented: about 3.5% of the library has one in this group of screens.
BoNT F protease – inhibitors of Botulinum neurotoxin F light chain protease. actives 0.22% (n = 360,000). Multiplex microsphere protease cleavage assay, flow cytometry. inhibition, % at 10 µM. AID 588497; in the data active means inhibition above about 35%, passing the limit was not always enough; inconclusive means no clear call, values can overlap the other calls
Anthrax LF inh2 – anthrax lethal factor protease inhibition; P15917; multiplex microsphere protease cleavage assay, LF; inhibition, % at 10 µM; actives 0.12% (n = 360,000); AID 588501
BJeLR viability – kills HRASV12-expressing BJeLR cells | actives 0.17% (n = 300,000) | inhibition, % (concentration not given with the values) | AID 1554 | BJeLR (HRASV12) viability, CellTiter-Glo ATP luminescence, 48 h; in the data active means inhibition above about 50%; inconclusive means no clear call, values can overlap the other calls
Bead autofluor – flagged as autofluorescent in microsphere protease counterscreen; compound autofluorescence counterscreen, microsphere flow cytometry; stronger effect = higher value; fluorescence intensity (test concentration not listed); actives 3.1% (n = 360,000); AID 624483; in the data active means fluorescence intensity above about 16000; inconclusive means no clear call, values can overlap the other calls
BoNT-A LC inh2 – inhibitors of Botulinum neurotoxin A light chain protease. multiplex microsphere protease substrate cleavage, flow cytometry. inhibition, % at 10 µM. actives 0.17% (n = 360,000). AID 588499
Numbers stand for hits; n = inactive; u = inconclusive; x = no result shown. Unless noted, no stated cut-off is given here; in the data, active means inhibition above about 30%; inconclusive means no clear call, values can overlap the other calls; inactive means below that.

SMILES	BoNT F protease	Anthrax LF inh2	BJeLR viability	Bead autofluor	BoNT-A LC inh2
CC(C)(C)NC(=O)NC(=O)COC(=O)CCCc1c[nH]c2ccccc12	n	n	n	24864	n
CCOC(=O)N1CCN(S(=O)(=O)c2ccc(Cl)cc2)CC1	n	n	n	n	n
O=C(CSc1nnnn1-c1ccc(Cl)cc1)NC1CCS(=O)(=O)C1 (configuration not stated)	n	n	x	u	n
CCOC(=O)C1=NOC2(C1)C(=O)Nc1ccc(OC)cc12 (configuration not stated)	n	n	x	n	n
CC(C)Cn1nc(NC(=O)C(C)(C)C)c2cc3ccccc3nc21	n	n	n	n	n
Cc1cccc(C)c1OCc1nnc(SCC(=O)NCCc2ccccc2)o1	n	n	n	23122	u
COc1ccccc1N=c1oc2c(OC)cccc2cc1C(=O)NCc1ccco1	n	n	n	20264	n
COCCNC(=O)C(c1ccc(O)cc1)N(Cc1ccccc1)C(=O)CCC(=O)Nc1nccs1 (configuration not stated)	n	n	n	n	n
COc1cc(NC(=O)c2ccc(-c3ccc(F)c(F)c3)c3ccoc23)cc(OC)c1OC	n	n	x	n	n
CN(C)c1ccc(NC(=O)CSc2nnc(-c3cccs3)n2Cc2ccco2)cc1	n	n	n	22600	u
O=C(c1cc(-c2ccc(Cl)cc2)on1)N1CCOCC1	n	n	n	21336	n
COC(=O)CSc1nnc(-c2ccncc2)o1	n	n	n	16743	u
S=C(Nc1ccc(Cl)cc1)N1CCN(C2CCCCC2)CC1	n	n	n	21880	n
Cc1ccccc1-c1nc(CN2CCCC(C(=O)NCc3cccnc3)C2)c(C)o1 (configuration not stated)	n	n	n	24766	u
Cn1cnnc1SC1CCCCC1NS(=O)(=O)c1ccc(Cl)cc1 (configuration not stated)	n	n	n	n	n
CC(=O)C12CCCCC1CC1C3CC(C)C4(O)CC(=O)CCC4(C)C3CCC12C (configuration not stated)	35	n	n	n	n
COc1cc2[nH]c(=O)n(CCCCCC(=O)NCCCN3CCC(C)CC3)c(=O)c2cc1OC	n	n	n	n	n
Cc1ccc(N/C(N)=N/c2nc(CSc3ccc(C)cc3)cc(=O)[nH]2)cc1	n	n	x	23020	n
Nc1c(S(=O)(=O)c2cccs2)c2nc3ccccc3nc2n1Cc1ccccc1	n	n	n	16336	n
COc1ccc(NC(=O)CSc2nnc(-c3cccnc3)o2)cc1	n	n	n	21010	n
Cc1ccc(S(=O)(=O)N2CCOCC2)c2nsnc12	n	n	n	17116	n
O=C(NCCN1CCCCC1)Nc1ccccc1	n	n	n	24890	n
O=C(NCC1CCN(c2ccc(S(=O)(=O)N3CCOCC3)cc2)CC1)c1cccc(Cl)c1	n	n	n	18496	n
CCCC(c1nnnn1CCOC)N(Cc1cc2cc(C)c(C)cc2[nH]c1=O)CC1CCCO1 (configuration not stated)	n	n	n	16616	n
C=CC[C@H](CC(=O)NCCO)C(=O)N[C@@H](COC(=O)[C@@H](CC=C)CC(=O)OC(C)(C)C)Cc1c[nH]c2ccccc12	n	n	x	n	n
SMILES	BoNT F protease	Anthrax LF inh2	BJeLR viability	Bead autofluor	BoNT-A LC inh2
CC(C)C[C@@H](CN)NC(=O)c1nc[nH]c1C(=O)N[C@@H](C)C(=O)CNC[C@H](C)NC(=O)c1nc[nH]c1C(=O)N[C@@H](CC(=O)O)C(=O)O	n	n	x	n	n
O=C1CCCCC(=O)[C@H](O)C[C@H](COCc2ccccc2)O1	n	n	x	n	n
O=c1c(=NNc2ccccc2Cl)c(=O)c2ccccc12	n	n	x	n	n
CC1Oc2ccccc2N(CC(=O)NCC2CCCO2)C1=O (configuration not stated)	n	n	n	23344	n
O=C(CN(Cc1cccs1)C(=O)CNS(=O)(=O)c1ccc(Cl)cc1)NCc1ccco1	n	n	n	21887	u
CCOC(=O)C1CCN(C(=O)Cc2c(F)cccc2Cl)CC1	n	n	n	n	n
CCC(=O)N1CCc2cc(S(=O)(=O)NC(C(=O)NC(C)c3ccccc3)C(C)C)ccc21 (configuration not stated)	n	n	n	n	n
c1ccc(-c2cnc(-c3cccnc3)o2)cc1	n	n	x	n	n
CCOC(=O)[C@]12CCCC=C1N(Cc1ccc(Cl)cc1Cl)C(=O)[C@H](CC(=O)N1CCN(C(=O)c3ccco3)CC1)C2	n	n	x	n	n
CC(C)N1CC2(CC(c3ccccc3C(F)(F)F)=NO2)CN1C(=O)c1ccc(C(C)(C)C)cc1 (configuration not stated)	n	n	x	n	n
COc1cc(C)c(Cl)cc1S(=O)(=O)NCCN1CCOCC1	n	n	n	23984	n
O=C(Cn1nc(C(F)(F)F)c2c1CCCC2)Nc1ccc2c(c1)OCO2	n	n	n	21133	n
C=CCNC(=O)Cn1c(=O)c2c(ncn2CCC(C)C)n(Cc2ccccc2)c1=O	n	n	n	n	n
N#C/C(=C\c1cc(Cl)cc(Cl)c1O)C(=O)NC1CCCCC1	n	n	n	16628	u
O=C(NCc1cccnc1)c1cc(C2CCCN(S(=O)(=O)c3cccs3)C2)on1 (configuration not stated)	n	n	x	n	n
COc1cccc(OCc2nnc(SCC(=O)NCc3ccco3)n2CCc2ccccc2)c1	n	n	n	20143	n
O=C(Cn1nc(C(=O)O)c2ccccc2c1=O)Nc1ccc(Cl)c(S(=O)(=O)N2CCOCC2)c1	n	n	x	n	n
COc1ccc(Cn2c(CCC(=O)NCc3ccco3)nc3cccnc32)cc1	n	n	n	22452	n
Cc1cccc(NC(=S)N2N=CCC2c2ccccc2)c1 (configuration not stated)	n	n	n	17190	n
CCc1cc(C(=O)NNC(=S)Nc2cccc(C)c2)cs1	n	n	n	21356	n
Nc1c(C(=O)OCC2CCCO2)c2nc3ccccc3nc2n1C1CCCC1 (configuration not stated)	n	n	n	32531	n
CCn1c2ccccc2c2nc3cc(S(=O)(=O)N4CCOCC4)ccc3nc21	n	33	n	n	40
CN(C)S(=O)(=O)c1ccc(Cl)c(C(=O)OCC(=O)c2ccco2)c1	n	n	x	n	n
C[C@@H]1CN([C@H](C)CO)C(=O)CCCn2nncc2CO[C@@H]1CN(C)C(=O)C1CC1	n	n	x	n	n
CCC(CC)C(=O)N=C1SC2CS(=O)(=O)CC2N1CCc1ccc(OC)cc1 (configuration not stated)	n	n	n	n	n
SMILES	BoNT F protease	Anthrax LF inh2	BJeLR viability	Bead autofluor	BoNT-A LC inh2
Cc1ccccc1C(=O)NC1CCN(Cc2nnnn2Cc2ccccc2)CC1	n	n	n	n	n
COc1ccccc1N1CCN(C2CCCN(C(=O)CN3CCCC3=O)C2)CC1 (configuration not stated)	n	n	n	n	n
CNC(=S)N/N=C1\C(=O)c2cccc3cccc1c23	n	n	n	17615	n
CSc1ccccc1NC(=O)CSc1nnnn1-c1ccccc1SC	n	n	n	n	n
COC(=O)CCc1c(C)c(C#N)c2nc3ccccc3n2c1N1CCCC1	n	n	n	22382	n
CCC(C)(C)c1ccc(OCCN2C(=O)NC(C)(C)C2=O)cc1	n	n	n	22180	n
COc1cc(OC)cc(-c2c(-c3cccs3)c3cc(-c4cccc5[nH]ccc45)ccc3n2C)c1	n	n	x	n	n
CCc1ccc(-c2nc(CN3CCCC(C(=O)NCCc4ccc(OC)c(OC)c4)C3)c(C)o2)cc1 (configuration not stated)	n	n	n	21829	u

Screening results as filed in PubChem.
